Screening results as filed in PubChem BioAssay.
aSyn UTR inh: MLPCN primary screen, SNCA 5' untranslated region; 0.82% of 300,000 active; alpha-synuclein 5'UTR reporter, inhibitor activity; inhibition, % (tested at 7.5 µM); in the data active = inhibition above about 60%; inconclusive = no clear call, values can overlap the other calls;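 note: H4 neuroglioblastoma cells stably carrying SNCA 5'UTR luciferase fusion; 0% = DMSO wells and 100% = positive control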
KLF5 inhibitor: suppresses KLF5 promoter-driven expression; inhibition, % at 5 µM; 0.23% of 290,000 active; DLD-1 KLF5 promoter-luciferase reporter, luminescence;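 active = inhibition above a per-plate limit of that plate's mean compound inhibition plus 3 SD, cut at about 60% in these data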;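 note: 0% = DMSO wells and 100% = LY294002 at 200 µM; higher means less KLF5 promoter-driven luciferase light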
Ba/F3 V617F tox: lowers viability of Ba/F3 cells expressing EpoR and JAK2V617F. ATP luminescence. 1.1% of 220,000 active. inhibition, % at 5.6 µM;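 active = inhibition above the campaign mean plus 3 SD over all tested compounds, cut at about 24% in these data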;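 note: cytokine-independent growth of Ba/F3 cells driven by EpoR plus mutant JAK2; 0% = DMSO-treated cells and 100% = JAK inhibitor I control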
APP 5UTR inh: APP translation inhibition | SH-SY5Y APP 5'UTR-luciferase reporter, luminescence | inhibition, % at 2 µM | 0.82% of 190,000 active | AID 1285;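 active = inhibition above a set limit, derived from the sample mean plus 3 SD, cut at about 45% in these data; inconclusive = one replicate passes the limit while the other fails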
IEC-6 cytotox: kills IEC-6 intestinal cells in KLF5 counter-screen. IEC-6 cytotoxicity, luminescence viability. 0.78% of 290,000 active. AID 1825. inhibition, % at 5 µM;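 note: 0% = plate median of test compound wells and 100% = cytotoxic reference compound wells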
BaF3 tox: counter-screen for JAK2V617F inhibitors: parental Ba/F3 viability inhibitors; CellTiter-Glo ATP luminescence; inhibition, % at 5.6 µM; 1.1% of 220,000 active;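 active = inhibition above a per-campaign cutoff, the mean inhibition of all tested compounds plus 3 SD, cut at about 27% in these data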;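 note: 0% = DMSO wells and 100% = JAK Inhibitor I control wells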
IEC-6 tox confirm: IEC-6 cytotoxicity, confirmation assay. shares compounds with IEC-6 cytotox. IEC-6 rat intestinal epithelial viability, luminescence. inhibition, % at 5 µM. 63% of 1,900 active. AID 1907;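 note: 0% = vehicle and 100% = reference cytotoxic drug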
An asterisk follows results filed as active. Only some compounds are listed: those with a hit (about 2.2% of all), similar ones and a draw of the others. Cut-off read from the data, not from the text of the source, unless noted: active = inhibition above about 22%; inactive = the rest.

C/C(=N\NC(=O)CN1CCCCC1)c1cccc([N+](=O)[O-])c1 was read as aSyn UTR inh -93.1.
Screening NC(N)=N/N=C/c1ccc(Br)cc1 returned aSyn UTR inh -8.5, KLF5 inhibitor 9.6, Ba/F3 V617F tox 10.0, APP 5UTR inh 28.5, IEC-6 cytotox 25.8*, BaF3 tox 34.4* and IEC-6 tox confirm 55.7*.
For CN1/C(=C/C(=O)CSc2ccccc2C(=O)O)C(C)(C)c2ccccc21 the results were aSyn UTR inh 3.2, KLF5 inhibitor -2.7, Ba/F3 V617F tox 0.7, IEC-6 cytotox 5.2 and BaF3 tox 6.0.
For CC1=CC(C)(C)N(C(=O)CCl)c2cc(C)ccc21 the results were aSyn UTR inh -9.0, KLF5 inhibitor 1.6, Ba/F3 V617F tox 2.7, APP 5UTR inh -13.3, IEC-6 cytotox -3.4 and BaF3 tox 8.7.
`Cc1nn(-c2ccccc2)c(N)c1N=Nc1ccccc1` gave aSyn UTR inh -49.1, KLF5 inhibitor -152.8, Ba/F3 V617F tox 1.9, APP 5UTR inh -156.3, IEC-6 cytotox 1.2 and BaF3 tox 6.5.
`Cc1ccc(C)c(S(=O)(=O)Nc2ccc(C(=O)NCCc3ccccn3)cc2)c1` gave aSyn UTR inh 14.1, KLF5 inhibitor -23.4, Ba/F3 V617F tox 4.0, APP 5UTR inh -8.8, IEC-6 cytotox -0.7 and BaF3 tox 8.9.
`Cc1cc(NC(=O)CSc2nc3ccccc3c(=O)n2C2CCCC2)no1` gave aSyn UTR inh 85.8*, KLF5 inhibitor 31.2, Ba/F3 V617F tox 13.3, APP 5UTR inh -8.9, IEC-6 cytotox 62.6*, BaF3 tox 7.5 and IEC-6 tox confirm 56.4*.
Screening COc1cc(/C=C2\N=C(c3ccccc3)NNC2=O)cc(OC)c1OC returned aSyn UTR inh 51.8, KLF5 inhibitor 43.7, Ba/F3 V617F tox 72.1*, IEC-6 cytotox 58.8*, BaF3 tox 78.6* and IEC-6 tox confirm 53.2*.
`Cc1ccc(/C=N/NC(=O)c2ccc3ccccc3c2)s1` gave aSyn UTR inh -131.7, KLF5 inhibitor 48.3, IEC-6 cytotox 81.6* and IEC-6 tox confirm 49.8*.
For NC(N)=Nc1ccc(N=C(N)N)cc1 the results were aSyn UTR inh -2.7, KLF5 inhibitor -8.9, Ba/F3 V617F tox -3.3, IEC-6 cytotox 97.2*, BaF3 tox 3.2 and IEC-6 tox confirm 97.7*.
Screening COc1cccc(N=Nc2ccc3cccnc3c2O)c1 returned aSyn UTR inh 16.3, KLF5 inhibitor 61.0, IEC-6 cytotox 29.5* and IEC-6 tox confirm 55.7*.
For Nc1nc(CCl)nc(Nc2cccc3ccccc23)n1 the results were aSyn UTR inh -17.6, KLF5 inhibitor -5.0, Ba/F3 V617F tox 99.7*, IEC-6 cytotox 91.0*, BaF3 tox 28.3* and IEC-6 tox confirm 7.6.
Screening COc1ccc(/C=C2\COc3ccccc3C2=O)c(OC)c1 returned aSyn UTR inh -139.8, KLF5 inhibitor -58.3, IEC-6 cytotox 26.0* and IEC-6 tox confirm -2.6.
NS(=O)(=O)c1ccc(NC2=CC(=O)C(=O)c3ccccc32)cc1 was read as aSyn UTR inh 51.1, KLF5 inhibitor -34.5 and IEC-6 cytotox -2.3.
Screening O=C1c2ccccc2C(=O)N1c1cccc2cccnc12 returned aSyn UTR inh 9.9, KLF5 inhibitor -23.2, Ba/F3 V617F tox 2.9, APP 5UTR inh -10.5, IEC-6 cytotox 43.7*, BaF3 tox 10.2 and IEC-6 tox confirm 8.6.
For COc1cc(/C=C/[N+](=O)[O-])ccc1OC(=O)/C=C/c1ccc(F)cc1 the results were aSyn UTR inh -71.6, KLF5 inhibitor -26.1 and IEC-6 cytotox -13.8.
CCCC(=O)Nc1ccc2c(c1)nc(CN1CCN(C(=O)OCC)CC1)n2CC was read as aSyn UTR inh -52.7, KLF5 inhibitor 48.8, IEC-6 cytotox 31.1* and IEC-6 tox confirm 17.7.
For Nc1ccc(N=Nc2ccccc2)c2cccnc12 the results were aSyn UTR inh -57.1, KLF5 inhibitor -29.8, IEC-6 cytotox 33.0* and IEC-6 tox confirm 34.5*.
For CCOC(=O)c1[nH]c(C)c(/C(O)=C2\C(=O)C(=O)N(CCN3CCOCC3)C2c2cccs2)c1C (stereo not given) the results were aSyn UTR inh 3.0, KLF5 inhibitor -9.9, Ba/F3 V617F tox -1.4, APP 5UTR inh 23.3, IEC-6 cytotox 25.7*, BaF3 tox 0.5 and IEC-6 tox confirm 6.3.
O=C(NCC1CCCO1)C(=O)N/N=C/c1cccc(Cl)c1 (stereo not given) was read as aSyn UTR inh 8.8, KLF5 inhibitor -14.8 and IEC-6 cytotox 2.1.
Screening c1ccc2c(c1)CCN(C1=Nc3cccc4cccc1c34)C2 returned KLF5 inhibitor -37.8, Ba/F3 V617F tox 1.4, APP 5UTR inh -101.0, IEC-6 cytotox 8.0 and BaF3 tox 10.9.
Screening CCOc1cc(/C=C2\N=C(SC(C)C(N)=O)N(c3ccc(OC(F)F)cc3)C2=O)ccc1O (stereo not given) returned aSyn UTR inh 19.4, KLF5 inhibitor 36.0 and IEC-6 cytotox -8.8.
`Fc1ccccc1/C=C/c1ccc2ccccc2n1` gave aSyn UTR inh 35.0, KLF5 inhibitor -129.4, Ba/F3 V617F tox -0.1, APP 5UTR inh -195.5, IEC-6 cytotox 2.3 and BaF3 tox 4.7.
Cc1cccc(N2CCN(S(=O)(=O)c3ccc(-c4ccc(=O)[nH]n4)o3)CC2)c1C was read as aSyn UTR inh 4.3, KLF5 inhibitor -36.3 and IEC-6 cytotox 3.4.
Screening COC(=O)C(NC(=O)c1ccco1)(Nc1cc(C)ccn1)C(F)(F)F (stereo not given) returned aSyn UTR inh -4.9, KLF5 inhibitor -14.2, Ba/F3 V617F tox 5.6, APP 5UTR inh -1.7, IEC-6 cytotox 52.0*, BaF3 tox 7.1 and IEC-6 tox confirm 7.7.
For Nc1ncnc(N)c1N=Nc1ccccc1 the results were aSyn UTR inh 111.8*, KLF5 inhibitor -65.0, IEC-6 cytotox 35.6* and IEC-6 tox confirm 18.7.
For COc1cccc(NC(=O)N2CCN(c3nnnn3-c3ccccc3)CC2)c1 the results were aSyn UTR inh -5.8, KLF5 inhibitor -7.1, Ba/F3 V617F tox -0.1, APP 5UTR inh -2.3, IEC-6 cytotox 4.1 and BaF3 tox -1.4.
For CCCCCCn1ccc(=N)cc1 the results were aSyn UTR inh 13.0, KLF5 inhibitor 5.8, Ba/F3 V617F tox 92.0*, APP 5UTR inh 1.8, IEC-6 cytotox 28.4*, BaF3 tox 69.2* and IEC-6 tox confirm 26.4*.
Screening S=c1nc[nH]c2nc[nH]c12 returned aSyn UTR inh 66.6*, KLF5 inhibitor 46.7, IEC-6 cytotox 82.9* and IEC-6 tox confirm 69.3*.
For O=C(O)c1ccc(NC2=C/C(=N/S(=O)(=O)c3ccccc3)c3ccccc3C2=O)cc1 the results were KLF5 inhibitor 4.3, Ba/F3 V617F tox -0.5, APP 5UTR inh 6.4, IEC-6 cytotox 25.0*, BaF3 tox 5.3 and IEC-6 tox confirm -10.2.
`CSc1ncc(C(=O)Nc2cc(C)ccc2C)c(C)n1` gave aSyn UTR inh 11.1, KLF5 inhibitor -14.4 and IEC-6 cytotox -1.1.
`O=C(Nc1nc(NC(=O)c2ccco2)n(-c2ccccc2)n1)c1ccccc1` gave aSyn UTR inh 79.0*, KLF5 inhibitor 47.9, Ba/F3 V617F tox 36.0*, APP 5UTR inh 46.0*, IEC-6 cytotox 26.2*, BaF3 tox 50.9* and IEC-6 tox confirm 41.1*.
